Results on 6 compounds are retold here after PubChem BioAssay (EPA / NIEHS).

The source made the active and inactive calls. How the source made its calls: active means hit-call score of the fitted dose curve at least 0.9, where 1 is the maximum; inactive means score below 0.9.

Read-out in assay [1]: Vascular cell adhesion molecule 1 (VCAM1), VCAM1 (gene 7412)
Briefly: BSK_4H_VCAM1: BioMAP Diversity Plus: 4H Assay for Vascular cell adhesion molecule 1 (VCAM1) Biomarker Activity (AID 2283033).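 On outcome: cell-surface VCAM-1 protein measured by ELISA.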 The following applies: primary human endothelial cells (HUVEC); actives raise or lower the signal. The procedure, abridged:
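In this human endothelial (HUVEC) system, biomarker ELISA was run 24 h after compound addition, and total protein in parallel wells was assessed by SRB at 560 nm; DMSO served as negative control.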

Read-out in assay [2]: Interferon-gamma inducible Protein 10 (IP10), CXCL10 (gene 3627)
Briefly: BSK_BE3C_IP10: BioMAP Diversity Plus: BE3C Assay for Interferon-gamma inducible Protein 10 (IP10) Biomarker Activity (AID 2283034). The following applies: primary human bronchial epithelial cells; actives raise or lower the signal. The procedure, abridged: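 BE3C cells (human bronchial epithelial, primary); 24 h exposure; ELISA for IP-10; DMSO-referenced bidirectional fit.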

Read-out in assay [3]: Monokine induced gamma interferon (MIG), CXCL9 (gene 4283)
Briefly: BSK_BE3C_MIG: BioMAP Diversity Plus: BE3C Assay for Monokine induced gamma interferon (MIG) Biomarker Activity (AID 2283035).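 Further: MIG protein measured by ELISA in BE3C cultures after 24 h of dosing.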 The conditions noted are these: primary human bronchial epithelial cells; actives raise or lower the signal. A digest of the protocol:
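hu bronchial epithelial 1° cells, 24 h cpd; MIG by ELISA; bidirectional fit, DMSO = baseline.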

Read-out in assay [4]: Transforming growth factor beta 1 (TGFb1), TGFB1 (gene 7040)
Briefly: BSK_BE3C_TGFb1: BioMAP Diversity Plus: BE3C Assay for Transforming growth factor beta 1 (TGFb1) Biomarker Activity (AID 2283036;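 further: TGF-b1 protein level measured by ELISA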). The following applies: primary human bronchial epithelial cells; actives raise or lower the signal. The procedure, abridged: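 TGF-b1 measured via ELISA, 24 h after chemical dosing of human bronchial epithelial cells (BE3C). Overt cytotoxicity assessed in parallel by SRB (0.1%, TCA-fixed, 560 nm); analysis bidirectional relative to DMSO.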

Read-out in assay [5]: Plasminogen activator inhibitor-1 (PAI1), SERPINE1 (gene 5054)
Briefly: BSK_BE3C_PAI1: BioMAP Diversity Plus: BE3C Assay for Plasminogen activator inhibitor-1 (PAI1) Biomarker Activity (AID 2283037). The following applies: primary human bronchial epithelial cells; actives raise or lower the signal. A digest of the protocol: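 In this multiplexed primary-cell system, bronchial epithelial cells receive test chemical and are sampled at 24 h. PAI-1 is read by ELISA, with DMSO serving as negative control for bidirectional fitting.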

Read-out in assay [6]: urokinase plasminogen activator (uPA), PLAU (gene 5328)
Briefly: BSK_BE3C_uPA: BioMAP Diversity Plus: BE3C Assay for urokinase plasminogen activator (uPA) Biomarker Activity (AID 2283038).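 On outcome: uPA protein level quantified by ELISA in cell cultures; uPA read one day after compound addition.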 The conditions noted are these: primary human bronchial epithelial cells; actives raise or lower the signal. A digest of the protocol: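 Human primary bronchial epithelial cells were exposed to chemical for 24 h, then uPA levels were measured by ELISA. Responses were fitted bidirectionally against DMSO as negative control and baseline. Parallel SRB staining of total protein gauged overt cytotoxicity.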

Read-out in assay [7]: Urokinase-type plasminogen activator receptor (uPAR), PLAUR (gene 5329)
Briefly: BSK_BE3C_uPAR: BioMAP Diversity Plus: BE3C Assay for Urokinase-type plasminogen activator receptor (uPAR) Biomarker Activity (AID 2283039).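 On outcome: cells exposed to compound for one day before measurement.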 The conditions noted are these: primary human bronchial epithelial cells; actives raise or lower the signal. A digest of the protocol: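 Chemically treated human bronchial epithelial cells (lung primary) are assayed for uPAR by ELISA after 24 h, with data fitted in both directions using DMSO as negative control.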

Read-out in assay [8]: Interleukin-6 (IL6), IL6 (gene 3569)
Briefly: BSK_CASM3C_IL6: BioMAP Diversity Plus: CASM3C Assay for Interleukin-6 (IL6) Biomarker Activity for (AID 2283040). The conditions noted are these: primary human coronary artery smooth muscle cells; actives raise or lower the signal.

Read-out in assay [9]: Tissue plasminogen activator (tPA), PLAT (gene 5327)
Briefly: BSK_BE3C_tPA: BioMAP Diversity Plus: BE3C Assay for Tissue plasminogen activator (tPA) Biomarker Activity (AID 2283041).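 On outcome: tPA level quantified by ELISA one day after compound addition.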 The conditions noted are these: primary human bronchial epithelial cells; actives raise or lower the signal. The procedure, abridged: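 Using human lung primary bronchial epithelial cells, tPA was measured by ELISA 24 h after dosing; data fitted relative to DMSO.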

Read-out in assay [10]: Interleukin-8 (IL8), CXCL8 (gene 3576)
Briefly: BSK_CASM3C_IL8: BioMAP Diversity Plus: CASM3C Assay for Interleukin-8 (IL8) Biomarker Activity (AID 2283042).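 Further: IL-8 protein level quantified by ELISA.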 The following applies: primary human coronary artery smooth muscle cells; actives raise or lower the signal.

Read-out in assay [11]: Human Leukocyte Antigen - DR isotype (HLADR), HLA-DRA (gene 3122)
Briefly: BSK_CASM3C_HLADR: BioMAP Diversity Plus: CASM3C Assay for Human Leukocyte Antigen - DR isotype (HLADR) Biomarker Activity (AID 2283043).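 Further: cell-surface HLA-DR protein level quantified by ELISA.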 The following applies: primary human coronary artery smooth muscle cells; actives raise or lower the signal.

Read-out in assay [12]: Macrophage colony-stimulating factor (MCSF), CSF1 (gene 1435)
Briefly: BSK_CASM3C_MCSF: BioMAP Diversity Plus: CASM3C Assay for Macrophage colony-stimulating factor (MCSF) Biomarker Activity (AID 2283044).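 Further: M-CSF protein amount quantified by ELISA after 24 h exposure.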 The following applies: primary human coronary artery smooth muscle cells; actives raise or lower the signal.

Read-out in assay [13]: Low-density lipoprotein receptor (LDLR), LDLR (gene 3949)
Briefly: BSK_CASM3C_LDLR: BioMAP Diversity Plus: CASM3C Assay for Low-density lipoprotein receptor (LDLR) Biomarker Activity (AID 2283045).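 Further: LDLR protein level on the cell surface quantified by ELISA.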 The conditions noted are these: primary human coronary artery smooth muscle cells; actives raise or lower the signal.

Read-out in assay [14]: Monocyte Chemoattractant Protein-1 (MCP1), CCL2 (gene 6347)
Briefly: BSK_CASM3C_MCP1: BioMAP Diversity Plus: CASM3C Assay for Monocyte Chemoattractant Protein-1 (MCP1) Biomarker Activity (AID 2283046).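 Further: MCP-1 level quantified by ELISA 24 h after dosing.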 The following applies: primary human coronary artery smooth muscle cells; actives raise or lower the signal.

Assay [15] in a line: BSK_CASM3C_Proliferation: Cell Proliferation Assessment in the BioMAP Diversity Plus: CASM3C Assay (AID 2283047).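 Further: sulforhodamine B total protein stain as relative cell number at 560 nm; sub-confluent cells exposed 48 h before staining; fitted both ways against DMSO so gain or loss of cell number.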 The following applies: primary human coronary artery smooth muscle cells.
Read-out in assay [16]: Monokine induced gamma interferon (MIG), CXCL9 (gene 4283)
Briefly: BSK_CASM3C_MIG: BioMAP Diversity Plus: CASM3C Assay for Monokine induced gamma interferon (MIG) Biomarker Activity (AID 2283048). The conditions noted are these: primary human coronary artery smooth muscle cells; actives raise or lower the signal.

Read-out in assay [17]: serum amyloid A (SAA), SAA1 (gene 6288)
Briefly: BSK_CASM3C_SAA: BioMAP Diversity Plus: CASM3C Assay for serum amyloid A (SAA) Biomarker Activity (AID 2283049).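 Further: SAA protein level quantified by ELISA.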 The following applies: primary human coronary artery smooth muscle cells; actives raise or lower the signal.

The nature of assay [18]: BSK_CASM3C_SRB: Viability Assessment in the BioMAP Diversity Plus: CASM3C Assay (AID 2283050).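 Further: total protein by SRB staining as cytotoxicity measure in parallel cultures.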 The conditions noted are these: primary human coronary artery smooth muscle cells.
Read-out in assay [19]: Thrombomodulin, THBD (gene 7056)
Briefly: BSK_CASM3C_Thrombomodulin: BioMAP Diversity Plus: CASM3C Assay for Thrombomodulin Biomarker Activity (AID 2283051).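 Further: thrombomodulin protein level measured by ELISA 24 h after dosing.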 The conditions noted are these: primary human coronary artery smooth muscle cells; actives raise or lower the signal.

Read-out in assay [20]: Tissue Factor, F3 (gene 2152)
Briefly: BSK_CASM3C_TissueFactor: BioMAP Diversity Plus: CASM3C Assay for Tissue Factor Biomarker Activity (AID 2283052).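 Further: cell surface tissue factor protein level read by ELISA.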 The following applies: primary human coronary artery smooth muscle cells; actives raise or lower the signal.

In general, AC50 refers to the concentration giving half of the maximal activity seen. For `c1ccc2sc(SN(C3CCCCC3)C3CCCCC3)nc2c1`, the AC50 in [1] was 5450 nM (active); in [2], 2670 nM (active); in assay [15], 117 nM (active); in assay [19] it was 3000 nM (active). Besides, the result in [3], in [4], in [5], in assay [6], in assay [7] and in assay [8] was inactive. In addition, the result in assay [9], in [10], in [11], in assay [12], in assay [13] and in assay [14] was inactive. In addition, the outcome in assay [16], in [17], in [18] and in assay [20] was inactive.
On to `CC(=O)Nc1ccccc1O`, for which the outcome in assay [1], in assay [2], in assay [3], in assay [4], in [5] and in assay [6] was inactive. Besides, the result in assay [7], in assay [8], in assay [9], in assay [10], in assay [11] and in [12] was inactive. For the same compound, the result in assay [13], in assay [14], in assay [15], in assay [16], in assay [17] and in assay [18] was inactive. Moreover, the outcome in assay [19] and in assay [20] was inactive.
Take `O=C(O)C[C@H](O)C[C@H](O)/C=C/c1c(C2CC2)nc2ccccc2c1-c1ccc(F)cc1`: the outcome in assay [1], in assay [2], in assay [3], in [4], in assay [5] and in assay [7] was inactive. Further, the result in assay [10], in assay [11], in assay [13], in assay [16], in assay [17] and in assay [18] was inactive. Further, the AC50 in assay [6] is 1700 nM (active); in assay [8] it was 4.1 nM (active); in [9], 84.3 nM (active); in assay [12] it was 63.6 nM (active); in assay [14], 11.7 nM (active); in assay [15] it was 129 nM (active). For the same compound, the AC50 in assay [19] is 28.7 nM (active); in assay [20], 4.1 nM (active).
For `Cc1ccc(Nc2ccc(O)c3c2C(=O)c2ccccc2C3=O)cc1`, the result in assay [1], in assay [2], in assay [3], in [4], in assay [5] and in [6] was inactive. Besides, the result in [7], in assay [8], in assay [9], in [10], in [11] and in assay [12] was inactive. Further, the result in assay [13], in [14], in assay [15], in [16], in assay [17] and in [18] was inactive. Further, the outcome in assay [19] and in assay [20] was inactive.
Turning to `N#Cc1ccc(CC(=NNC(=O)Nc2ccc(OC(F)(F)F)cc2)c2cccc(C(F)(F)F)c2)cc1`, the outcome in [1], in [2], in assay [3], in assay [4], in assay [5] and in assay [6] was inactive. Moreover, the result in [7], in assay [8], in [9], in [10], in assay [11] and in assay [12] was inactive. For the same compound, the outcome in assay [13], in [14], in [15], in assay [16], in [17] and in assay [18] was inactive. Moreover, the result in assay [19] and in assay [20] was inactive.
On to `CN(CCOc1ccc(CC2SC(=O)NC2=O)cc1)c1ccccn1` (stereo not given), for which the AC50 in assay [1] is 8460 nM (active); in [2] it was 11000 nM (active); in assay [5], 210 nM (active); in assay [7], 3970 nM (active); in assay [13], 4980 nM (active); in [20], 5590 nM (active). Also, the result in assay [3], in assay [4], in [6], in [8], in assay [9] and in assay [10] was inactive. The outcome in assay [11], in assay [12], in assay [14], in [15], in [16] and in [17] was inactive. Further, the result in assay [18] and in assay [19] was inactive.
